Records with an inconclusive call do not appear. Active and inactive are the calls of the source. Unless noted, the call rests on the fitted dose curve; in most records, active means well fitted curve in either direction with a large enough effect (not every such curve was filed as active); inconclusive means small, poorly fitted or top-dose-only effect, or another doubt; inactive means flat fitted curve, though single readings scatter.
What was measured:
[1] = AP1 Signaling Pathway (AID 357); conditions: ME-180 AP-1-bla reporter, EGF-induced, beta-lactamase ratio, 5 h; at 17.2 µM (top of the series) unless noted;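 further: ME-180 reporter cells stimulated with EGF at its EC50 level; on the % scale 0 is the no-effect control and ±100 the full control effect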
Procedure, shortened: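 Beta-lactamase reporter under AP-1 response element, ME-180 background. Stimulus: EC50 EGF. Compound exposure 5 h, 37 °C. Detection: CCF4, 2.5 h RT, 460/530 nm. Values: AC50 from titration.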

[2] = NFAT Signaling Pathway (AID 444); conditions: Jurkat NFAT-bla M1, carbachol, beta-lactamase ratio, 5 h; at 17.2 µM (top of the series) unless noted;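 further: carbachol stimulus at about its EC50 of 1 µM final; on the % scale 0 is the no-effect control and ±100 the full control effect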
Procedure, shortened: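 Read-out: CCF4 FRET ratio (460 nm/530 nm) after 1 h RT dye loading, used for %activity and AC50 from titration series. Cells: Jurkat NFAT-β-lactamase/M1 line, treated with compound plus 1 uM carbachol for 5 h, 37 °C.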

[3] = Stat Signaling Pathway (AID 446); conditions: ME-180 SIE beta-lactamase reporter, IL-6 stimulated, 5 h; at 17.2 µM (top of the series) unless noted;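 further: ME-180 cervical cancer cells given 40 pM IL-6 alongside compound; SIE-controlled beta-lactamase reporter measured as 460/530 nm FRET emission ratio; on the % scale 0 is the no-effect control and ±100 the full control effect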
Procedure, shortened: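 ME-180 cells carrying a SIE-driven beta-lactamase reporter are stimulated with 40 pM IL-6 for 5 h at 37C in the presence of compound. The 460/530 nm FRET substrate ratio is read after 2.5 h at RT. Data are normalised to 300 pM IL-6 and to 125 nM JAK inhibitor controls.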

[4] = molecular target: Glucocorticoid receptor (Homo sapiens) (UniProt P04150); experiment: GR-GFP Redistribution (AID 450;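 active means compounds whose dose series gives a full or clear partial fitted curve of increased nuclear translocation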; further: potency means the concentration at half of the fitted maximal effect)
Chain of Glucocorticoid receptor (Homo sapiens) (P04150 whole entry, looked up, the tested form may be a part): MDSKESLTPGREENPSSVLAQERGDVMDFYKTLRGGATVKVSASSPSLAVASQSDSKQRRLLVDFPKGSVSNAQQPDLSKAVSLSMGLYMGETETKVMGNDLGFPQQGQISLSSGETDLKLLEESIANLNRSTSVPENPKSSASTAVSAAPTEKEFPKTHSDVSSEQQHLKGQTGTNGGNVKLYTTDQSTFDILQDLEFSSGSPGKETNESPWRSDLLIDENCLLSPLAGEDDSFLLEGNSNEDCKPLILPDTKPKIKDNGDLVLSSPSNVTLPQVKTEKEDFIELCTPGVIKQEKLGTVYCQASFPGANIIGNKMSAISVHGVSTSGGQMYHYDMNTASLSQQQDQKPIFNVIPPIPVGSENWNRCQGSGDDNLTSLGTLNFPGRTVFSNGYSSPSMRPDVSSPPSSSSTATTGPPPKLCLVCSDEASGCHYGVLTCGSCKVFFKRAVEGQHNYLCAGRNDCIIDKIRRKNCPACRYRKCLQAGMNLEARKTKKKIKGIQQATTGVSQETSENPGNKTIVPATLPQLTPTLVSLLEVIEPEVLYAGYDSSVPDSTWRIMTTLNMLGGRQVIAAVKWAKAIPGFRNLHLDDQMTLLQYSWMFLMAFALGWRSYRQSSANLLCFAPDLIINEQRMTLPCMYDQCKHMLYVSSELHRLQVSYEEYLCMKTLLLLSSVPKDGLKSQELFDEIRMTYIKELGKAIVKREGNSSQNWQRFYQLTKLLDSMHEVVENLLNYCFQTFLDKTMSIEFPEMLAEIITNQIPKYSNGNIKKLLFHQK

[5] = qHTS Assay for Identification of Small Molecule Agonists for Hypoxia Response Element Signaling Pathway (AID 914; active means well fitted activation curve with a large enough effect in the signal ratio, with a control signal flat, not every such curve was filed as active; the % refers to the signal ratio; further: % of control where 0% means no effect); conditions: ME-180 (cervical carcinoma) HRE-bla reporter, beta-lactamase ratio, CoCl2, 17 h; activation: hits give high values
Procedure, shortened: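 Reporter activity (beta-lactamase, CCF4 460nm/530nm ratio) in HRE-bla ME-180 cells is recorded after 17 h compound exposure with EC50 CoCl2 at 37 degrees Celsius. AC50 values come from titration data.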

[6] = molecular target: Cytochrome P450 3A4 (Homo sapiens) (UniProt P08684); experiment: qHTS Assay for Activators of Cytochrome P450 3A4 (AID 885; active means well fitted curve in the direction sought with a large enough effect; an effect the other way counts as inactive or inconclusive; further: nearly all actives have a fitted effect of over 65% in size)
Chain of Cytochrome P450 3A4 (Homo sapiens) (P08684 whole entry, looked up): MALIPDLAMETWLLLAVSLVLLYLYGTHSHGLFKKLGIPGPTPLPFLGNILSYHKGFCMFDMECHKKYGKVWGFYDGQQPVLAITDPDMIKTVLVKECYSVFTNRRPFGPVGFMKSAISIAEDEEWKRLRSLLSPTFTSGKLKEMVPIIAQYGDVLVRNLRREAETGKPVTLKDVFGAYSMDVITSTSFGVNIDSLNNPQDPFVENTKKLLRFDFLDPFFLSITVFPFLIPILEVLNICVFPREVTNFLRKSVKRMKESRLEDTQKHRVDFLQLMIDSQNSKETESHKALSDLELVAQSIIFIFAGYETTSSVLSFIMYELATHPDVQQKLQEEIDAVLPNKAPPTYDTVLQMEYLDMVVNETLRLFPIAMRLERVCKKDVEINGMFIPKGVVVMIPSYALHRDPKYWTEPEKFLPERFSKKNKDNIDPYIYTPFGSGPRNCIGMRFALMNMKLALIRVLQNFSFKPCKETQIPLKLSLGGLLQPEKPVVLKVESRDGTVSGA
Procedure, shortened: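 Human CYP3A4 (20 nM) with Luciferin-PPXE at 25 uM (its KM) in 200 mM KPO4; 10 min compound preincubation, then NADPH regeneration and 60 min reaction at RT. Luciferin read by luminescence; normalized to 57 uM ketoconazole full inhibition.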

[7] = molecular target: DNA dC->dU-editing enzyme APOBEC-3G (Homo sapiens) (UniProt Q9HC16); experiment: qHTS for inhibitors of Vif-A3G interactions: Validation (AID 588379; active means well fitted curve in the direction sought with a large enough effect; an effect the other way counts as inactive or inconclusive; further: 0% is about no effect)
Chain of DNA dC->dU-editing enzyme APOBEC-3G (Homo sapiens) (Q9HC16 whole entry, looked up): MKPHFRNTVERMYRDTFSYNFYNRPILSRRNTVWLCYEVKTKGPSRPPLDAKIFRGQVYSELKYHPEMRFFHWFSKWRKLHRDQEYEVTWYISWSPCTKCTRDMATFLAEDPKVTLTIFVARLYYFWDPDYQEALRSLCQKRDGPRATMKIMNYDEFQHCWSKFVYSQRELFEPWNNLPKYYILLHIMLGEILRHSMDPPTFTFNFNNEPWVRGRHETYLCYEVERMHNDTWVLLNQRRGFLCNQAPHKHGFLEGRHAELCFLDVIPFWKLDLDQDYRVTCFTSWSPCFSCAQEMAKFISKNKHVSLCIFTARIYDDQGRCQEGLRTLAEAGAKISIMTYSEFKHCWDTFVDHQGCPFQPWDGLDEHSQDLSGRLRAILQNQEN
Procedure, shortened: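 HeLa cells stably expressing Vif and A3G-eYFP, 700 cells/well, incubated overnight at 37 deg C, then exposed to compound overnight at 37 deg C. Inhibition of Vif-mediated degradation read as increased yellow fluorescence (Ex 488/Em 500-530) by laser-scanning cytometry.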

[8] = molecular target: Glucocorticoid receptor (Homo sapiens) (UniProt P04150); experiment: GR-EFC Redistribution (AID 451; calls by dose curve; further: potency means the concentration at half of the fitted maximal effect); conditions: CHO-K1 GR-EFC translocation, beta-gal luminescence, 2 h
Procedure, shortened: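 Translocation of GR-ED fusion to nuclear EA restores b-gal, read by luminescence after 1 h room-temperature detection. Engineered CHO-K1 biosensor cells, 1,000/well, exposed 2 h at 37 C to titrations up to 46 uM final.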

[9] = molecular target: 3',5'-cyclic-AMP phosphodiesterase 4B (Homo sapiens) (UniProt Q07343); experiment: qHTS Assay for Inhibitors of PDE-IV (AID 607; active means well fitted activation curve with a large enough effect in the main read-out, with a control signal flat, not every such curve was filed as active; further: % of control where 0% means no effect)
Chain of 3',5'-cyclic-AMP phosphodiesterase 4B (Homo sapiens) (Q07343 whole entry, looked up): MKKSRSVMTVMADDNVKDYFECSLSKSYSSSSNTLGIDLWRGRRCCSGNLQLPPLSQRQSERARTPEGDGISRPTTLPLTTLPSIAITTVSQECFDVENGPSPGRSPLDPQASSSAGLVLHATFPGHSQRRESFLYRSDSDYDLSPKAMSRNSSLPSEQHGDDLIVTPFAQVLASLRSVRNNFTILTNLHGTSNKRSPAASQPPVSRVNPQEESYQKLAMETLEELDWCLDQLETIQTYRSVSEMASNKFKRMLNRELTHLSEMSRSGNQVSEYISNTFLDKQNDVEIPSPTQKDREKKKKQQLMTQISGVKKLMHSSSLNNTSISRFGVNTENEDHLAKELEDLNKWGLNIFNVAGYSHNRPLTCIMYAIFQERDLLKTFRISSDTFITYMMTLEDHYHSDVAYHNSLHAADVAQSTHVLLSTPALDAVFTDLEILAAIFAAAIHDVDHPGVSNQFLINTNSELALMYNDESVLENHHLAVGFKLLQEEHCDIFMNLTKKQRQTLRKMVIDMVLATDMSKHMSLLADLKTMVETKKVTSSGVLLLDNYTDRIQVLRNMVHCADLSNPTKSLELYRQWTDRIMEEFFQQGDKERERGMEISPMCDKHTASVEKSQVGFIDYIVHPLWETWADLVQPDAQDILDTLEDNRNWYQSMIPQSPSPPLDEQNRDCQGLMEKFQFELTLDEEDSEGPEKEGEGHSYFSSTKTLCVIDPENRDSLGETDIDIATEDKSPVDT
Procedure, shortened: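 HEK293 ACTOne cells with CNG channel (1000/well), endogenous PDE4; membrane potential dye, compounds up to 22.9 uM final. Fluorescence Ex 535/Em 590; RO 20-1724 (100 uM final) as reference.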

[10] = molecular target: Guanine nucleotide-binding protein G(i) subunit alpha-1 (Homo sapiens) (UniProt P63096); experiment: qHTS Assay for Inhibitors of RGS12 GoLoco Motif Activity (Green Fluorophore) (AID 879; active means well fitted curve in the direction sought with a large enough effect; an effect the other way counts as inactive or inconclusive;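 further: 0% = labeled peptide with Gαi1 and full inhibition = labeled peptide alone without protein; negative values mean loss of peptide binding seen as reduced polarization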)
Chain of Guanine nucleotide-binding protein G(i) subunit alpha-1 (Homo sapiens) (P63096 whole entry, looked up): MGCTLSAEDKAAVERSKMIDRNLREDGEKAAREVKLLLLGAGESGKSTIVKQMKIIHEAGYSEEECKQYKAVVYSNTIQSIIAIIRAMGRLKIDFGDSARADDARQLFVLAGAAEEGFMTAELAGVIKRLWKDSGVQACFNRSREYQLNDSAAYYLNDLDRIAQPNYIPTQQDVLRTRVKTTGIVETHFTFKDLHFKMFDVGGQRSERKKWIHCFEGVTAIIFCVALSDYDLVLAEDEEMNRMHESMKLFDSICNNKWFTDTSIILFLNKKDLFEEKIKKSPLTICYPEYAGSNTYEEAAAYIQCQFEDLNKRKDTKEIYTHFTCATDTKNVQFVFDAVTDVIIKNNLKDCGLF
Procedure, shortened: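 Fluorescence polarization assay: 50 nM Gαi1 with 10 nM FITC-labeled RGS12 GoLoco peptide in 10 mM Tris pH 7.5, 150 mM NaCl, 0.1 mM GDP, 0.05% NP40, 10 min at room temperature with compound.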

[11] = qHTS Assay for Identification of Small Molecule Agonists for Thrombopoietin (TPO) Signaling Pathway (AID 917; active means well fitted curve in the direction sought with a large enough effect; an effect the other way counts as inactive or inconclusive; further: on the % scale 0 is the no-effect control and ±100 the full control effect)
Procedure, shortened: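 We measured Glycoprotein IIb promoter–luciferase output in IL-3-starved Ba/F3 murine cells expressing the human TPO receptor after 24 hrs at 37 C with compounds and 26 pM TPO.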

[12] = molecular target: Pyruvate kinase (Leishmania mexicana) (UniProt Q27686); experiment: qHTS Validation Assay for Inhibitors of Leishmania Mexicana Pyruvate Kinase (AID 945; active means well fitted curve in the direction sought with a large enough effect; an effect the other way counts as inactive or inconclusive;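 further: 0% = DMSO only neutral control wells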)
Chain of Pyruvate kinase (Leishmania mexicana) (Q27686 2-499 E452W): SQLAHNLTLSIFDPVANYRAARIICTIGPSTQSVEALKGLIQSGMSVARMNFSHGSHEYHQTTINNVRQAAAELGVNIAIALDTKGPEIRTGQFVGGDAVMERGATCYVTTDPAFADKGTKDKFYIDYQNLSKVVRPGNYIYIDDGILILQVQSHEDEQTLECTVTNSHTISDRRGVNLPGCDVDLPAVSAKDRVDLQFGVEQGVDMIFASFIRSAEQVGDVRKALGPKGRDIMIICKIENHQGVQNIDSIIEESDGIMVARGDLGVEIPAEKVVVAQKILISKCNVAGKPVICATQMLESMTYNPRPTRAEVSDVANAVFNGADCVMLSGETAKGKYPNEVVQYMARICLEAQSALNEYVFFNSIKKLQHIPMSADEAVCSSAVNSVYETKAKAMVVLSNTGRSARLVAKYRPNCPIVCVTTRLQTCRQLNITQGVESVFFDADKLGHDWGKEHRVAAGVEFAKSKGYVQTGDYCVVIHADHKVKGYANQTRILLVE
Procedure, shortened: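 Mutant LmPYK (E451W), 0.2 nM, plus 0.5 mM PEP and 0.1 mM ADP in 50 mM imidazole pH 7.2 containing 0.01% Tween 20 and 0.05% BSA. Incubated 1 h at room temperature; luminescence via PKLight, normalized to DMSO.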

[13] = molecular target: Pyruvate kinase PKM (Homo sapiens) (UniProt P14618); experiment: qHTS Assay for Activators of Human Muscle Pyruvate Kinase (AID 954; active means well fitted curve in the direction sought with a large enough effect, not every such curve was filed as active;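 further: 0% = uninhibited enzyme and -100% = no enzyme or full thiadiazolimine inhibition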)
Chain of Pyruvate kinase PKM (Homo sapiens) (P14618 whole entry, looked up): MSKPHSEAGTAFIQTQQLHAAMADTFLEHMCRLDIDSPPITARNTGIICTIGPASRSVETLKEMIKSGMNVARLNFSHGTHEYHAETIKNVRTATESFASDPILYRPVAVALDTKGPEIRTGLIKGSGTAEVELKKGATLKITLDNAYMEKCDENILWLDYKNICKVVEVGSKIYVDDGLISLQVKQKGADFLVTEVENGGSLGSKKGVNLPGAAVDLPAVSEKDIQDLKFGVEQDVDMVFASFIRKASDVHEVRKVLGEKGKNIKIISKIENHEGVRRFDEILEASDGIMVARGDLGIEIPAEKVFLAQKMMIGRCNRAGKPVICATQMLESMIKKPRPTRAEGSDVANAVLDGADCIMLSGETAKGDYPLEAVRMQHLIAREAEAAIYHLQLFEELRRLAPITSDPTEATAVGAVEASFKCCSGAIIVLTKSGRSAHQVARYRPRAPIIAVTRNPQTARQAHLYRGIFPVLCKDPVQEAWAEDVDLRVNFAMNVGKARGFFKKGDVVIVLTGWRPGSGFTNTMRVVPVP
Procedure, shortened: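 Purified human PKM2 (0.1 nM) with 0.5 mM PEP (Km) and 0.1 mM ADP in 50 mM imidazole pH 7.2, KCl, MgCl2, 1 h at room temperature; ATP formed read by coupled luciferase luminescence. Normalized to no-enzyme/110 uM thiadiazolimine inhibition; 0.3 nM enzyme column for activation.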

[14] = molecular target: Alpha-galactosidase A (Homo sapiens) (UniProt P06280); experiment: Counterscreen for Glucocerebrosidase Inhibitors: qHTS Assay for Human alpha-Galactosidase at pH 4.5 (AID 992; active means well fitted curve in the direction sought with a large enough effect; an effect the other way counts as inactive or inconclusive; further: 0% is about no effect)
Procedure, shortened: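 Human enzyme (2 nM) with 80 uM 4-methylumbelliferyl alpha-D-galactopyranoside in 50 mM citric acid, 0.005% Tween-20, pH 4.5, 20 min at room temperature. Compounds 0.7 nM–77 uM; fluorescence Ex 365/Em 440 after pH 10 stop; AC50 from Hill fits.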

[15] = molecular target: Glucocorticoid receptor (Homo sapiens) (UniProt P04150); experiment: qHTS assay for small molecule agonists of glucocorticoid receptor signaling (AID 588532; active means well fitted curve in the direction sought with a large enough effect in the signal ratio, with a control signal flat; the % refers to the signal ratio;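 further: 100% = dexamethasone at 0.1 µM and 0% = DMSO only wells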); conditions: HeLa MMTV-bla, beta-lactamase ratio, agonist, 18 h; hits give high values; percent of dexamethasone control, DMSO zero
Procedure, shortened: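 Using MMTV-bla HeLa cells in medium with 1% stripped FBS and 25 mM HEPES, compounds were titrated and incubated overnight-length (18 h). Beta-lactamase cleavage of CCF4 was quantified by dual-emission fluorescence.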

[16] = molecular target: Glucocorticoid receptor (Homo sapiens) (UniProt P04150); experiment: qHTS assay for small molecule antagonists of glucocorticoid receptor signaling (AID 588533; active means well fitted inhibition curve with a large enough effect in the signal ratio, with a control signal flat, not every such curve was filed as active; the % refers to the signal ratio)
Procedure, shortened: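 Antagonist-mode qHTS: compound titrations added to GRE-bla HeLa cells, then dexamethasone 2 nM final; 18 h, 37 C. CCF4 FRET fluorescence normalized to dexamethasone and DMSO; IC50 from Hill fit.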

[17] = molecular target: Peroxisome proliferator-activated receptor gamma (Homo sapiens) (UniProt P37231); experiment: qHTS assay for small molecule antagonists of peroxisome proliferator-activated receptor gamma signaling (AID 588537; active means well fitted inhibition curve with a large enough effect in the signal ratio, with a control signal flat, not every such curve was filed as active; the % refers to the signal ratio;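 further: reporter cells co-stimulated with 50 nM rosiglitazone agonist during compound treatment; % of control where 0% means no effect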)
Chain of Peroxisome proliferator-activated receptor gamma (Homo sapiens) (P37231 whole entry, looked up): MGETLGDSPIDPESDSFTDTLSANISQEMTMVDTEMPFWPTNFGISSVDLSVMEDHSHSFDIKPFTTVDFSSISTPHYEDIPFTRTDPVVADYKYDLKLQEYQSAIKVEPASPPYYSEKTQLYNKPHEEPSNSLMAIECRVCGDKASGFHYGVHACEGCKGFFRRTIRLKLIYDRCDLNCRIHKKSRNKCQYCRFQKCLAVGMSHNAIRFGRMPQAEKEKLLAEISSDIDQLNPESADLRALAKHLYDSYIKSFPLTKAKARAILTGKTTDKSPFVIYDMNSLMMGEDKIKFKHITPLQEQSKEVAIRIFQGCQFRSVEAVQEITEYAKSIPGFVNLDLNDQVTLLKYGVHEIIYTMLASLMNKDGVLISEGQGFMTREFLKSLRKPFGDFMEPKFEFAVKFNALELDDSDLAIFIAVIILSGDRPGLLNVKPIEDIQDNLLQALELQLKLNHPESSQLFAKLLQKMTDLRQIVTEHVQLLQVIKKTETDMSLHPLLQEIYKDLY
Procedure, shortened: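 Antagonist mode, beta-lactamase reporter in HEK293; charcoal/dextran FBS 1%; 3000 cells/well, 37 C 6-6.5 h; cpd titration + rosiglitazone 50 nM final, 16 h 37 C; CCF4, 2 h RT; 460/530 nm; Hill fit → IC50, efficacy.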

[18] = qHTS assay for small molecule agonists of the antioxidant response element (ARE) signaling pathway (AID 651741; active means well fitted activation curve with a large enough effect in the signal ratio; the % refers to the signal ratio; further: potency means the concentration at half of the fitted maximal effect)
Procedure, shortened: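 Quantitative HTS in HepG2 cells stably expressing an ARE-beta-lactamase reporter; 16 h compound exposure at 37 C, followed by 2 h room-temperature incubation with LiveBLAzer B/G FRET substrate and fluorescence measurement.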

[19] = molecular target: Peroxisome proliferator-activated receptor alpha (Homo sapiens) (UniProt Q07869); experiment: qHTS assay for small molecule agonists of the peroxisome proliferator-activated receptor alpha (PPARalpha) signaling pathway (AID 651778; active means well fitted curve in the direction sought with a large enough effect; an effect the other way counts as inactive or inconclusive; further: % of control where 0% means no effect); conditions: PathHunter PPARalpha complementation, chemiluminescence, 6 h; max response: hits give high values
Procedure, shortened: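 Chemiluminescence from complemented enzyme reported PPARalpha activation in cells after 6 hr of compound treatment at 37 C. The detection reagent was incubated for 60 min at room temperature, and compounds were scored as agonists.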

[20] = qHTS assay for small molecule agonists of the antioxidant response element (ARE) signaling pathway measured by Nrf2-dependant transcriptional activity - cell viability counter screen (AID 720653; active means well fitted curve in the direction sought with a large enough effect in the repeat runs; an effect the other way counts as inactive or inconclusive; further: on the % scale 0 is the no-effect control and ±100 the full control effect); conditions: ARE-bla HepG2 viability, CellTiter-Glo ATP luminescence, 16 h; max response: hits give low values
Procedure, shortened: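 Cytotoxicity counter screen: intracellular ATP quantified by CellTiter-Glo luminescence in the same ARE-bla HepG2 plates, after 16 h compound exposure and a 2 h beta-lactamase substrate step.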

[21] = qHTS assay for cell viability of HEK293 cells (AID 743288; active means well fitted curve in the direction sought with a large enough effect; an effect the other way counts as inactive or inconclusive; further: on the % scale 0 is the no-effect control and ±100 the full control effect; nearly all actives have a fitted effect of over 50% in size); conditions: ATP luminescence (CellTiter-Glo), 18 h; max response: hits give low values
Procedure, shortened: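 The Tox21 protocol used parental HEK293 cells treated for 18 h at 37 C with compounds delivered by pintool; ATP-coupled luminescence after 30 min at room temperature gave viability.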

[22] = qHTS assay for cell viability of the p53RE-bla HCT-116 cell line (AID 743292; active means well fitted curve in the direction sought with a large enough effect; an effect the other way counts as inactive or inconclusive; further: on the % scale 0 is the no-effect control and ±100 the full control effect; nearly all actives have a fitted effect of over 55% in size)
Procedure, shortened: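 In this qHTS counter-screen, metabolically competent p53RE-bla HCT-116 cells were counted via their ATP content. Compounds were applied for 16 h at 37 C and luciferase-coupled luminescence was measured.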

[23] = molecular target: Nuclear receptor subfamily 1 group I member 2 (Rattus norvegicus) (UniProt Q9R1A7); experiment: qHTS assay for small molecule activators of the rat pregnane X receptor (rPXR) signaling pathway (AID 651751; call rule not given here; further: 0% is about no effect); conditions: rPXR reporter cells, luciferase (One-Glo), 24 h
Chain of Nuclear receptor subfamily 1 group I member 2 (Rattus norvegicus) (Q9R1A7 whole entry, looked up): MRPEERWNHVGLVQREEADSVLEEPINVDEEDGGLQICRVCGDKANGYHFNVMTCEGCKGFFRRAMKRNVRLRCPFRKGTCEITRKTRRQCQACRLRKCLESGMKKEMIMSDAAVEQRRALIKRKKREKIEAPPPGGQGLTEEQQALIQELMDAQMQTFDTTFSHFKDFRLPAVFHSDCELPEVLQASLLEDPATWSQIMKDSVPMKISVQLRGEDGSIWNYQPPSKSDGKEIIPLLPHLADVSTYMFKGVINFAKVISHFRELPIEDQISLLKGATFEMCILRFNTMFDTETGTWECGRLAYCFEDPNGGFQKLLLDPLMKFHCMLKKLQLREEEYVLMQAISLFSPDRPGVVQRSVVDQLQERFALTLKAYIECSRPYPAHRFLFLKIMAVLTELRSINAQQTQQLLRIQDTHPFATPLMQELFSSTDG

COc1cc(NC(=O)NC(C)(C(F)(F)F)C(F)(F)F)cc(OC)c1OC
inactive: activity change, negative = inhibition [1] -9.62% | activity change, negative = inhibition [2] 19.4% | activity, negative = inhibition [3] -4.15% | Potency [4] > 20.6 µM | activation [5] -29.2%

COC1=CC(=O)CC(C)C12Oc1c(Cl)c(OC)cc(OC)c1C2=O (stereo not given)
inactive: activity change, negative = inhibition [1] -16.1% | activity change, negative = inhibition [2] -12.3% | activity, negative = inhibition [3] 4.38% | Potency [4] > 20.6 µM | Potency [6] | outcome [7]

CC(=O)S[C@@H]1CC2=CC(=O)CC[C@@]2(C)[C@H]2CC[C@]3(C)[C@H](CC[C@@]34CCC(=O)O4)[C@H]12
inactive: activity change, negative = inhibition [1] 19.8% [at 38 µM] | activity change, negative = inhibition [2] -10% [at 38 µM] | activity, negative = inhibition [3] -9.34% [at 38 µM] | Potency [8] > 46 µM | Potency [9] | outcome [10] | Potency [11] | Potency [12] | outcome [13] | outcome [14]
active: Potency [4] 1.4 µM

O=c1oc2cc(O)ccc2c2oc3cc(O)ccc3c12
active: Potency [18] 54.5 µM
inactive: activity change, negative = inhibition [1] 5.61% | activity change, negative = inhibition [2] 3.33% | activity, negative = inhibition [3] -5.07% | Potency [4] > 20.6 µM | activation [15] -5.79% | Potency [16] | Potency [17] | max response [19] -1.88% | max response [20] -3.33% | max response [21] -9.05% | Potency [22] | max response [23] 3.73%

COc1ccc(C2C(C(C)=O)=C(O)C(=O)N2c2nccs2)cc1OC (stereo not given)
inactive: activity change, negative = inhibition [1] -6.01% | activity change, negative = inhibition [2] 21.8% | activity, negative = inhibition [3] 3.64% | Potency [4] > 20.6 µM | activation [5] -13.7%

COc1ccc2c(C)nc(Nc3nc(C)cc(C)n3)nc2c1
inactive: activity change, negative = inhibition [1] -4.83% | activity change, negative = inhibition [2] -4.96% | activity, negative = inhibition [3] 7.03% | Potency [4] > 20.6 µM | activation [5] -6.59%

Cc1cc(C)c(S(=O)(=O)O)c(C)n1
inactive: activity change, negative = inhibition [1] 6.1% | activity change, negative = inhibition [2] -2.21% | activity, negative = inhibition [3] 6.56% | Potency [4] > 20.6 µM | activation [5] 11.7%

Cn1c2c(c(=O)n(C)c1=O)C(NC(=O)C(C)(C)C)(C(F)(F)F)C(=O)N2 (stereo not given)
inactive: activity change, negative = inhibition [1] -5.62% | activity change, negative = inhibition [2] -2.4% | activity, negative = inhibition [3] 6.52% | Potency [4] > 20.6 µM | activation [5] 8.6%
